Laboratory results from PubChem BioAssay AID1159580 (chemical genetic matrix, 2015).
Among all 5,500 compounds or so, about 2,000 (36%) were called active. About 18% were inconclusive and are not listed. This is one part of the list. A number with no mark means an inactive call. No stated cut-off is given here; in the data, active means normalized growth mostly below about 0.91 (no sharp cut-off); inconclusive means no clear call, values can overlap the other calls; inactive means mostly above about 0.92.

Test: chemical genetic growth profiling, strain panel (AID 1159580);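 further: tested at 20 µM; growth read once vehicle control cultures reached saturation at 30 °C; 1 = growth at the plate median or of vehicle wells; lower values mean less growth of the strain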
Conditions: growth OD
[1] = S. cerevisiae deletion strains, locus YAL013W, strain DEP1, active compounds read low
[2] = S. cerevisiae deletion strains, locus YBR229C, strain ROT2, active compounds read low
[3] = S. cerevisiae deletion strains, locus YDL101C, strain DUN1, active compounds read low
[4] = S. cerevisiae deletion strains, locus YDR150W, strain NUM1, active compounds read low
[5] = S. cerevisiae deletion strains, locus YEL061C, strain CIN8, active compounds read low
[6] = S. cerevisiae deletion strains, locus YGR078C, strain PAC10, active compounds read low
[7] = S. cerevisiae deletion strains, locus YHR030C, strain SLT2, active compounds read low
[8] = S. cerevisiae deletion strains, locus YHR087W, strain rtc3, active compounds read low
[9] = S. cerevisiae deletion strains, locus YJR043C, strain POL32, active compounds read low
[10] = S. cerevisiae deletion strains, locus YJR075W, strain HOC1, active compounds read low
[11] = S. cerevisiae deletion strains, locus YKL190W, strain CNB1, active compounds read low
[12] = S. cerevisiae deletion strains, locus YLR039C, strain RIC1, active compounds read low
[13] = S. cerevisiae deletion strains, locus YLR058C, strain SHM2 (second series), active compounds read low
[14] = S. cerevisiae deletion strains, locus YLR085C, strain ARP6, active compounds read low
[15] = S. cerevisiae deletion strains, locus YLR262C, strain YPT6, active compounds read low
[16] = S. cerevisiae deletion strains, locus YML094W, strain GIM5, active compounds read low
[17] = S. cerevisiae deletion strains, locus YMR219W, strain ESC1, active compounds read low
[18] = S. cerevisiae deletion strains, locus YMR263W, strain SAP30, active compounds read low
[19] = S. cerevisiae deletion strains, locus YNL153C, strain GIM3, active compounds read low
[20] = S. cerevisiae deletion strains, locus YNL298W, strain CLA4 (second series), active compounds read low
[21] = S. cerevisiae deletion strains, locus YNL322C, strain KRE1, active compounds read low
[22] = S. cerevisiae deletion strains, locus YNR030W, strain Alg12, active compounds read low
[23] = S. cerevisiae deletion strains, locus YPL055C, strain LGE1, active compounds read low
[24] = S. cerevisiae deletion strains, locus YPL241C, strain CIN2, active compounds read low
[25] = S. cerevisiae deletion strains, locus YPR135W, strain CTF4, active compounds read low
[26] = S. cerevisiae deletion strains, locus YCL061C, strain MRC1, active compounds read low
[27] = S. cerevisiae deletion strains, locus YDL134C, strain PPH21, active compounds read low
[28] = S. cerevisiae deletion strains, locus YJL187C, strain SWE1, active compounds read low
[29] = S. cerevisiae deletion strains, locus YMR307W, strain GAS1, active compounds read low
[30] = S. cerevisiae strains, strain wild type, active compounds read low

NNC(=O)c1cccnc1Oc1ccccc1
normalized growth [1]: 1.01
normalized growth [2]: 0.998
normalized growth [3]: 1.03
normalized growth [4]: 1.04
normalized growth [5]: 1.02
normalized growth [6]: 1.02
normalized growth [7]: 1.11
normalized growth [8]: 1.02
normalized growth [9]: 1.01
normalized growth [10]: 1.03
normalized growth [11]: 1.02
normalized growth [12]: 1.12
normalized growth [13]: 1
normalized growth [14]: 1.12
normalized growth [15]: 1.01
normalized growth [16]: 1.03
normalized growth [17]: 1.02
normalized growth [18]: 1.02
normalized growth [19]: 1.01
normalized growth [20]: 1.08
normalized growth [21]: 1.01
normalized growth [22]: 1.03
normalized growth [23]: 1.02
normalized growth [24]: 1.04
normalized growth [25]: 1.14

COC(=O)c1cccnc1Sc1ccc(C)cc1
normalized growth [1]: 0.947
normalized growth [2]: 0.97
normalized growth [26]: 0.968
normalized growth [3]: 0.991
normalized growth [27]: 0.958
normalized growth [4]: 0.904
normalized growth [5]: 0.956
normalized growth [6]: 0.954
normalized growth [7]: 0.432 (active)
normalized growth [8]: 0.974
normalized growth [28]: 0.967
normalized growth [9]: 0.95
normalized growth [10]: 0.989
normalized growth [12]: 0.913
normalized growth [13]: 0.966
normalized growth [14]: 0.666 (active)
normalized growth [15]: 0.961
normalized growth [16]: 0.97
normalized growth [17]: 0.958
normalized growth [18]: 0.962
normalized growth [29]: 0.686
normalized growth (S. cerevisiae deletion strains, locus YNL128W, strain TEP1, active compounds read low): 0.98
normalized growth [19]: 0.991
normalized growth [20]: 0.917
normalized growth [21]: 0.965
normalized growth [22]: 0.928
normalized growth (S. cerevisiae deletion strains, locus YOL006C, strain TOP1, active compounds read low): 0.684 (active)
normalized growth [23]: 0.812
normalized growth [24]: 0.769 (active)
normalized growth [25]: 0.61 (active)
normalized growth [30]: 0.965

CC(C)(C)c1ccc(Oc2ncccc2NC(=O)c2ccccc2C(F)(F)F)cc1
normalized growth [1]: 0.986
normalized growth [2]: 1.01
normalized growth [3]: 1.02
normalized growth [27]: 0.996
normalized growth [4]: 1.06
normalized growth [5]: 1
normalized growth [6]: 0.992
normalized growth [7]: 0.934
normalized growth [8]: 1
normalized growth [28]: 0.998
normalized growth [9]: 0.948
normalized growth [10]: 0.988
normalized growth [11]: 1
normalized growth [12]: 0.982
normalized growth [13]: 0.986
normalized growth [14]: 0.972
normalized growth [15]: 0.967
normalized growth [16]: 1.03
normalized growth [17]: 0.999
normalized growth [18]: 1.01
normalized growth [29]: 0.876
normalized growth [19]: 1
normalized growth [20]: 0.987
normalized growth [21]: 1
normalized growth [22]: 0.993
normalized growth [23]: 0.996
normalized growth [24]: 0.987
normalized growth [25]: 0.984

Cc1ccc(SC(=O)c2cccnc2Oc2ccccc2)cc1
normalized growth [1]: 0.972
normalized growth [2]: 0.988
normalized growth [26]: 0.989
normalized growth [3]: 1.03
normalized growth [27]: 0.983
normalized growth [4]: 1.02
normalized growth [5]: 0.965
normalized growth [6]: 0.992
normalized growth [7]: 0.815
normalized growth [8]: 0.953
normalized growth [28]: 0.98
normalized growth [9]: 0.992
normalized growth [10]: 0.985
normalized growth [12]: 0.723 (active)
normalized growth [13]: 0.992
normalized growth [14]: 0.818
normalized growth [15]: 0.679 (active)
normalized growth [16]: 0.949
normalized growth [17]: 0.993
normalized growth [18]: 0.984
normalized growth [19]: 0.982
normalized growth [20]: 0.925
normalized growth [21]: 0.983
normalized growth [22]: 0.91
normalized growth [23]: 0.939
normalized growth [24]: 0.94
normalized growth [25]: 0.723
normalized growth [30]: 0.952
